Results reported in PubChem BioAssay AID588354 (The Scripps Research Institute Molecular Screening Center, 2011).
Among all 360,000 compounds or so, about 430 (0.12%) were called active.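 How the source made its calls: active means inhibition above the campaign mean plus 3 SD, with each screening campaign given its own cutoff (cut at about 60% in these data); inactive means the rest.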 The entries come from a sample that favours actives as a whole.

These compounds were tested against Nuclear receptor coactivator 1 (Homo sapiens) (UniProt Q15788) (assay: SRC1 coactivator transcriptional activity inhibitors, primary screen, cell-based, luminescence (AID 588354;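 further: 0% = DMSO treated cells and 100% = gossypol at 36 µM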)). Conditions: HEK293 GAL4-SRC1 luciferase reporter, at 3.6 µM, active compounds read high.
Sequence of Nuclear receptor coactivator 1 (Homo sapiens) (Q15788 whole entry, looked up, the tested form may be a part): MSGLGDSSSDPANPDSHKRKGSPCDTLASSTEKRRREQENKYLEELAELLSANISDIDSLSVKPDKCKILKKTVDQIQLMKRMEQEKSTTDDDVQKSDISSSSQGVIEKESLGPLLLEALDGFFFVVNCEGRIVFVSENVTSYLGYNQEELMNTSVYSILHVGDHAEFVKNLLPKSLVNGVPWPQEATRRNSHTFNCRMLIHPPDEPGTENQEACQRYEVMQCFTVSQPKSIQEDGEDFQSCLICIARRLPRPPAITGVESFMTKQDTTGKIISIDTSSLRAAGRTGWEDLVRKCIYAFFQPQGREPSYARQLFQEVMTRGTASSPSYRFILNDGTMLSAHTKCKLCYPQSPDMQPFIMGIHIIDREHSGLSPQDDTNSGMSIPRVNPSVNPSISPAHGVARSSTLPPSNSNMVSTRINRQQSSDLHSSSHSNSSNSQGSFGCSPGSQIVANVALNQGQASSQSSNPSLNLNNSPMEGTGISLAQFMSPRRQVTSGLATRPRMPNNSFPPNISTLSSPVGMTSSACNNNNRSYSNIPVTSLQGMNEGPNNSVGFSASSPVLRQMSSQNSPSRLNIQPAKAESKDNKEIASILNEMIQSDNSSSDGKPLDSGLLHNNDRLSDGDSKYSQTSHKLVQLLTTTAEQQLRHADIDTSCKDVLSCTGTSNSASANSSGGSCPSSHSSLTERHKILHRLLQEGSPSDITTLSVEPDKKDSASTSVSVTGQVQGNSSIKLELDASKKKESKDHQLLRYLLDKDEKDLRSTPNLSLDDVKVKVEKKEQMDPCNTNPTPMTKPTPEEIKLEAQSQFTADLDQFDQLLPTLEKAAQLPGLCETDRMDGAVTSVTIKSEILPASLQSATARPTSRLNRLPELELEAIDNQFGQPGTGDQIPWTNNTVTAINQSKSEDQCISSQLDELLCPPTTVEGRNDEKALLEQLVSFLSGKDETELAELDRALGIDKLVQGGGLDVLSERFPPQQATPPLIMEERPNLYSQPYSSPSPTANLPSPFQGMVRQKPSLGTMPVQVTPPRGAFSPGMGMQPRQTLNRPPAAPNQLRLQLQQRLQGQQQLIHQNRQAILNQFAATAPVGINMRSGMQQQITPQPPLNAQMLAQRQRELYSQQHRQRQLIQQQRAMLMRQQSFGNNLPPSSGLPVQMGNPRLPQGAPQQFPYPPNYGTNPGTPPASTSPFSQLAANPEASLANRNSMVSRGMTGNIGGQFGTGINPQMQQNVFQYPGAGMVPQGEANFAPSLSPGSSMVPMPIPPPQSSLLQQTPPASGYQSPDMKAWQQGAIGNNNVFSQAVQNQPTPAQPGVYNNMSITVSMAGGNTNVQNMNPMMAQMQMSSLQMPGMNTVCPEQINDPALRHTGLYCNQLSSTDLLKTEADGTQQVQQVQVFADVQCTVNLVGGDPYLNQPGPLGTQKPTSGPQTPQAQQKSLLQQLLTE

| SMILES | inhibition |
| --- | --- |
| Cc1cccc(C(=O)N2CCCC(Nc3ccc(C(C)C)cc3)C2)n1 (centres undefined) | 1.61% (inactive) |
| CO/N=C/c1cn(-c2ccc(Cl)cc2)nn1 | -12.7% (inactive) |
| COc1ccc(S(=O)(=O)N2CCN(C(=O)N(C)C)C2C)cc1 (centres undefined) | -47.2% (inactive) |
| COc1ccc(C(=O)Nc2ccccc2C(=O)N/N=C/c2ccc(O)c(OC)c2)cc1 | 64.2% (active) |
| COc1ccc([C@H]2[C@H](C(C)=O)N3N=Cc4ccccc4C3C23C(=O)OC(C)(C)OC3=O)cc1 (some centres undefined) | -26.2% (inactive) |
| O=C(N/N=C/c1ccccc1O)/C(=C/c1ccccc1)CCO | 30.9% (inactive) |
| O=C(O)C1CCCN1C1=NS(=O)(=O)c2ccccc21 (centres undefined) | 12.2% (inactive) |
| O=C(O)C1C2CC2CN1C(=O)c1ccc(Cl)cc1Cl (centres undefined) | 10.7% (inactive) |
| COC(=O)CNC(=O)c1ccc2c(c1)S(=O)(=O)c1ccccc1C2=O | -9.27% (inactive) |
| Clc1ccc(Cn2ncc3c(NCc4cccnc4)ncnc32)cc1 | -4.66% (inactive) |
| O=C(c1cccc(-n2cccc2)c1)N1CCN(S(=O)(=O)c2ccc(F)cc2)CC1 | -2.17% (inactive) |
| COc1ccc(CNC(=O)COC(=O)c2sccc2C)cc1OC | 2.6% (inactive) |
| COc1ccc2c(c1)N(C)/C(=C1/SC(=S)N(NC(C)=O)C1=O)S2 | -35.2% (inactive) |
| CN(C(=O)Nc1ccc(Cl)cc1)n1cnc2ccccc2c1=O | -15.6% (inactive) |
| O=C(NCc1ccccc1Cl)C1CCCN1S(=O)(=O)c1ccc(F)cc1 (centres undefined) | -10.6% (inactive) |
| Cc1cc(NC(=O)CSC2=NS(=O)(=O)c3cc(Cl)ccc3N2)no1 | -31% (inactive) |
| Cc1ccc(NC(=O)CN2CCC3(O)CCCCC3C2c2ccc3c(c2)OCO3)c(C)c1 (centres undefined) | 5.71% (inactive) |
| CC(C)(C)c1ccc(Oc2ccc(N)cc2)cc1 | 74% (active) |
| Cc1nc(-c2ccccc2)sc1-c1nc(-c2ccccc2)ncc1S(=O)(=O)c1ccccc1 | 7.02% (inactive) |
| O=C(NCCN1CCOCC1)c1cc(Sc2cccc(Cl)c2)nc2ccccc12 | -5.48% (inactive) |
| O=S(=O)(NCc1ccc2c(c1)OCO2)c1cccc2nsnc12 | -3.02% (inactive) |
| COC(=O)c1ccc(NC(=O)CSc2nncc3ccc(OC)c(OC)c23)cc1 | -23.3% (inactive) |
| COc1ccccc1C(=O)NC(=O)COC(=O)c1ccco1 | 3.45% (inactive) |
| CC(C)(C)c1nc2ccccc2c(=O)n1N1C(=O)c2ccccc2C1=O | 6.03% (inactive) |
